Experimental data taken from the supplement of paper PMC10849652.
Targets with a hit are over-represented here; the source holds about 8,800 in all. About 0.5% of all pairs of compound and target were hits.

Assays:
Assay in all cases: log2 fold change, soluble protein after heating vs DMSO (PISA); higher = thermal stabilisation; K562 lysate, 10 uM; active = over 0.2 and 3.5 SD of the protein, either way, in both replicates (recomputed)
[1] = compound: C1=CC=C(C=C1)[C@H](COC2=CC3=C(C=C2)NC(=O)N3)NC(=O)C4=CC=CN(C4=O)CC5=CC(=C(C=C5)F)F
Method in brief: (§1)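 A 30 min treatment with 10 μM compound was applied to crude K562 extract at 1 mg/mL protein in PBS pH 7.4 with 1 mM MgCl2. Heating for 3 min spanned 48°C-58°C, after which aliquots were pooled, adjusted to 0.5% NP-40 at 4°C and spun at 21,000xg for 90 min. TMTpro 16plex LC-MS/MS of the supernatant, with channel sums equalised, gave values recorded as log-two fold change in thermal stability against solvent controls, from duplicates.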

[2] = compound: CC1=C(SC2=C1C(=N[C@H](C3=NN=C(N32)C)CC(=O)N)C4=CC=C(C=C4)Cl)C
Method in brief: as §1

[3] = compound: CC1=C2C(=CC=C1)N=C(N(C2=O)C3=CC=CC=C3C)CN4C=NC5=C(N=CN=C54)N
Method in brief: as §1

[4] = compound: Cc1sc2c(c1C)C(c1ccc(Cl)cc1)=N[C@@H](CC(=O)OC(C)(C)C)c1nnc(C)n1-2
Method in brief: as §1

[5] = compound: c1ccc([C@@H]2C[C@H]2NC2CCNCC2)cc1
Method in brief: as §1

Measured: log2 fold change

TMEM14C (UniProt Q9P0S9)
inactive: [1] -0.131 | [2] -0.031 | [3] 0.14 | [4] -0.015

TUBA1B (UniProt P68363)
Chain of UniProt P68363 (P68363 whole entry, looked up): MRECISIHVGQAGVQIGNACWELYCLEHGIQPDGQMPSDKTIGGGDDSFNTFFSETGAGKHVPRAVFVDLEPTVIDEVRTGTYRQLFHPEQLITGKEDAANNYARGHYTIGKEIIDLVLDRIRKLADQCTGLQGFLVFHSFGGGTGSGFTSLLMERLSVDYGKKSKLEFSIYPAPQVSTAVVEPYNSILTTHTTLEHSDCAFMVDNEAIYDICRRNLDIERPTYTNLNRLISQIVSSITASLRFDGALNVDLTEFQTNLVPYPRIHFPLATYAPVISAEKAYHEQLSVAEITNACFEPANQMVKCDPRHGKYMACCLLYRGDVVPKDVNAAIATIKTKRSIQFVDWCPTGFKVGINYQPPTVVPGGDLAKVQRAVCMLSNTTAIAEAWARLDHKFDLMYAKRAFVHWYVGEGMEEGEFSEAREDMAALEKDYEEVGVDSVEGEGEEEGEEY
inactive: [1] -0.006 | [2] 0.014 | [3] 0.004 | [4] 0.015 | [5] -0.03

UBL4A (UniProt P11441)
Chain of UniProt P11441 (P11441 whole entry, looked up): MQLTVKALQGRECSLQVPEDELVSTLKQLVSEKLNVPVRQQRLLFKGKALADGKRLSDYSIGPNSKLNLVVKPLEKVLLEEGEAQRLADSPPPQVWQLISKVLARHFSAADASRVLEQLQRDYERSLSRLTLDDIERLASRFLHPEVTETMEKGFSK
inactive: [1] -0.029 | [2] -0.003 | [3] -0.017 | [4] 0.142 | [5] 0.073

TIAL1 isoform 2 (UniProt Q01085)
inactive: [1] 0.068 | [2] 0.017 | [3] -0.02 | [4] 0.031 | [5] -0.021

TPP2 (UniProt Q5VZU9)
inactive: [1] 0.004 | [2] -0.117 | [3] 0.001 | [4] 0.034 | [5] -0.08

TRAPPC6A isoform 2 (UniProt O75865)
inactive: [1] 0.025 | [2] 0.046 | [3] -0.043 | [4] -0.003 | [5] 0.014

UBTF (UniProt P17480)
inactive: [1] -0.031 | [2] 0.028 | [3] -0.012 | [4] 0.007 | [5] 0.069

TUBA1C (UniProt Q9BQE3)
inactive: [1] 0.043 | [2] 0.03 | [3] 0.023 | [4] 0.003 | [5] -0.006

TRADD (UniProt Q15628)
inactive: [1] -0.051 | [2] -0.016 | [3] 0.112 | [4] 0.05 | [5] 0.033

UBAP2L isoform 1 (UniProt Q14157)
inactive: [1] -0.101 | [2] -0.087

TNIK isoform 4 (UniProt Q9UKE5)
inactive: [1] 0.015 | [2] -0.002 | [3] -0.017 | [4] -0.032 | [5] -0.076

TOR3A (UniProt Q9H497)
inactive: [1] -0.009 | [2] -0.025 | [3] 0.013 | [4] 0.018 | [5] -0.008

TTC37 (UniProt Q6PGP7)
inactive: [1] -0.08 | [2] 0.044 | [3] 0.16 | [4] -0.3

TMEM164 (UniProt Q5U3C3)
inactive: [1] -0.13 | [2] -0.155 | [3] 0.111 | [4] -0.217 | [5] -0.543

UBE2H (UniProt P62256)
inactive: [1] 0.024 | [2] 0.02 | [3] 0.012 | [4] -0.046 | [5] 0.095

TPM3 (UniProt P06753)
Chain of UniProt P06753 (P06753 whole entry, looked up): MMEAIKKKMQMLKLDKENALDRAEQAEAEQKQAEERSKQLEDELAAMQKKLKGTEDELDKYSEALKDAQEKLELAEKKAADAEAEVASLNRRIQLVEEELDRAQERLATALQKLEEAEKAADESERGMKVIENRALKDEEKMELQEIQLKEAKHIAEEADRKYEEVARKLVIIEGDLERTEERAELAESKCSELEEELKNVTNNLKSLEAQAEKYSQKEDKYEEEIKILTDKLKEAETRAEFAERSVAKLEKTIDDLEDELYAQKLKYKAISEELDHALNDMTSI
inactive: [1] -0.018 | [2] 0.008 | [3] -0.018 | [4] 0.015 | [5] 0.057

THAP9 (UniProt Q9H5L6)
Chain of UniProt Q9H5L6 (Q9H5L6 whole entry, looked up): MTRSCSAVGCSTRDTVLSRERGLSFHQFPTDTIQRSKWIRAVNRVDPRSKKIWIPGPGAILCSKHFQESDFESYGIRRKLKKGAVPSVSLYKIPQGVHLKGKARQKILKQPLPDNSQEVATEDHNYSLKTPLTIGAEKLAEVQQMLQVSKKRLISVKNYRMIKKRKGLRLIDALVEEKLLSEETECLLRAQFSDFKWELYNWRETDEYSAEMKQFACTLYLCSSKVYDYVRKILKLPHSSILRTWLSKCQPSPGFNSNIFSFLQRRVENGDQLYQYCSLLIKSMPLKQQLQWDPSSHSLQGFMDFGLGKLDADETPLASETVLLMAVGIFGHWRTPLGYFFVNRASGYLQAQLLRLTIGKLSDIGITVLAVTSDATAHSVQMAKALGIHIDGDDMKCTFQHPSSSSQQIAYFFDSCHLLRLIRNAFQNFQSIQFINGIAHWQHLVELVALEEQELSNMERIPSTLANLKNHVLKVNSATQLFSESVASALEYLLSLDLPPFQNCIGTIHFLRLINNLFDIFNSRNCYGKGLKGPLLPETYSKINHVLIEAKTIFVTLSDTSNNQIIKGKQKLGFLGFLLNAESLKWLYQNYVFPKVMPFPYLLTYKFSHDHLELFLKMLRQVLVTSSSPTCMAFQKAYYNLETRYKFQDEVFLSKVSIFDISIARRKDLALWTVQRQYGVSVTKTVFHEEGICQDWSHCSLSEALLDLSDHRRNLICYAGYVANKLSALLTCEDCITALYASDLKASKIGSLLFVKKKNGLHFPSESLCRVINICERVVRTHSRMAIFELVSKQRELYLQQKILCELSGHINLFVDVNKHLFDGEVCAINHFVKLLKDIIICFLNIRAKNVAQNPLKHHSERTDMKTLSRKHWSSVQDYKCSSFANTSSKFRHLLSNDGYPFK
inactive: [1] 0.024 | [2] 0.039 | [3] 0.165 | [4] -0.194 | [5] -0.284

UBE2L6 (UniProt O14933)
inactive: [1] -0.01 | [2] 0 | [3] -0.068 | [4] 0.032 | [5] 0.008

TELO2 (UniProt Q9Y4R8)
inactive: [1] -0.073 | [2] -0.012 | [3] -0.019 | [4] 0.056 | [5] 0.025

TLK2 isoform 2 (UniProt Q86UE8)
inactive: [1] 0.014 | [2] -0.027 | [3] 0.033 | [4] -0.015 | [5] -0.075

TECR (UniProt Q9NZ01)
inactive: [1] -0.131 | [2] 0.083 | [3] 0.015 | [4] 0.017 | [5] 0.046

TTC38 (UniProt Q5R3I4)
inactive: [1] -0.001 | [2] 0 | [3] 0.05 | [4] 0.003 | [5] 0.126

TBC1D8B (UniProt Q0IIM8)
inactive: [1] -0.086 | [2] -0.078 | [3] -0.038 | [4] -0.013 | [5] -0.101

TRAPPC10 (UniProt P48553)
Chain of UniProt P48553 (P48553 whole entry, looked up): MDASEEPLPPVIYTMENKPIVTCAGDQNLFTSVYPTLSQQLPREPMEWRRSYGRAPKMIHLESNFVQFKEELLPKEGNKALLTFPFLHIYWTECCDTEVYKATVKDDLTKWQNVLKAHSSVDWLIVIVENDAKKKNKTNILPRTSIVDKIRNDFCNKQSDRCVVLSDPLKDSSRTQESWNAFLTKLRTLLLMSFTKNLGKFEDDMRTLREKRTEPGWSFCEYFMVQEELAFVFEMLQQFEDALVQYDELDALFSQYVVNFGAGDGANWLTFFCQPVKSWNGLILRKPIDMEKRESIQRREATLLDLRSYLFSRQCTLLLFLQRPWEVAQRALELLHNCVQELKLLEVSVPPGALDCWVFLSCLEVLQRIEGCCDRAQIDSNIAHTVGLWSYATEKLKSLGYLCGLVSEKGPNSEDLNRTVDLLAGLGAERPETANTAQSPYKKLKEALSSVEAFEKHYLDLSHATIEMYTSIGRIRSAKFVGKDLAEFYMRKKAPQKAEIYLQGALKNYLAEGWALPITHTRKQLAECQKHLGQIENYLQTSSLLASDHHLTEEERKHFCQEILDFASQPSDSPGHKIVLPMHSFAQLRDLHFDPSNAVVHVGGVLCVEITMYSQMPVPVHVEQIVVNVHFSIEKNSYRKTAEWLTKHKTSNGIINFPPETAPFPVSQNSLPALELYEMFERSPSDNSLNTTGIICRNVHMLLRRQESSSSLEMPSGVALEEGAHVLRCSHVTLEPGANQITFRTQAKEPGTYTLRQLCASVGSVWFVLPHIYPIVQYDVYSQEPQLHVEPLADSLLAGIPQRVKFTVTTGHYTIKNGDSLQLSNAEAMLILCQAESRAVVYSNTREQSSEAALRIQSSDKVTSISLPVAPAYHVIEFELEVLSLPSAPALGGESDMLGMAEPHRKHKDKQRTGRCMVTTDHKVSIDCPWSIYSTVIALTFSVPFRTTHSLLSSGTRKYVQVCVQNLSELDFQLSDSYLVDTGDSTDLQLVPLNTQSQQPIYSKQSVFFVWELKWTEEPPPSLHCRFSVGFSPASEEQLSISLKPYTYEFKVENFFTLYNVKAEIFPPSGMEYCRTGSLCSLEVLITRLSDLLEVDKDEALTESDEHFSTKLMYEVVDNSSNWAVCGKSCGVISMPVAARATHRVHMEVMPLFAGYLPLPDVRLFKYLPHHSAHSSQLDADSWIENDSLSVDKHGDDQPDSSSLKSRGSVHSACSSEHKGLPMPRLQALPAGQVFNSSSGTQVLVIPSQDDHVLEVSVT
inactive: [1] -0.014 | [2] -0.015 | [3] 0.033 | [4] -0.004 | [5] -0.012

TMPO isoform 2 (UniProt P42167)
inactive: [1] 0.11 | [2] 0.088 | [3] 0.033 | [4] -0.069

TTC27 (UniProt Q6P3X3)
inactive: [1] -0.039 | [2] -0.021 | [3] 0.028 | [4] -0.019 | [5] 0.032

TRIM56 (UniProt Q9BRZ2)
inactive: [1] -0.057 | [2] -0.009 | [3] 0.076 | [4] 0.003 | [5] 0.099

TERF2IP (UniProt Q9NYB0)
inactive: [1] 0.023 | [2] -0.006 | [3] -0.077 | [4] -0.03 | [5] 0.116

TRMT10A (UniProt Q8TBZ6)
inactive: [1] -0.046 | [2] 0.099 | [3] -0.025 | [4] 0.016 | [5] -0.029

UBXN2B (UniProt Q14CS0)
Chain of UniProt Q14CS0 (Q14CS0 whole entry, looked up): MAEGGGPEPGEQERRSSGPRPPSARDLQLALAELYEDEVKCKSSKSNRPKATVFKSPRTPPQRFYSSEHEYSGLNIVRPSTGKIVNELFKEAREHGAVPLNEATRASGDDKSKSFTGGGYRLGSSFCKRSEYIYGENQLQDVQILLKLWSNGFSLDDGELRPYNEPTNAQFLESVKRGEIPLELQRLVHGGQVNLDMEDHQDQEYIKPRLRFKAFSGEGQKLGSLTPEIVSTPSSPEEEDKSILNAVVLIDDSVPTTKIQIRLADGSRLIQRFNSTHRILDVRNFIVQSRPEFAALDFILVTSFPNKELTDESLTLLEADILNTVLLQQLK
inactive: [1] 0.028 | [2] -0.03 | [3] 0.019 | [4] 0.042 | [5] 0.014

TTLL12 (UniProt Q14166)
inactive: [1] -0.004 | [2] 0.013 | [3] 0.011 | [4] 0.015 | [5] 0.033

TP53RK (UniProt Q96S44)
inactive: [1] 0.013 | [2] 0.021 | [3] -0.003 | [4] 0.073 | [5] 0.09

TFIP11 (UniProt Q9UBB9)
Chain of UniProt Q9UBB9 (Q9UBB9 whole entry, looked up): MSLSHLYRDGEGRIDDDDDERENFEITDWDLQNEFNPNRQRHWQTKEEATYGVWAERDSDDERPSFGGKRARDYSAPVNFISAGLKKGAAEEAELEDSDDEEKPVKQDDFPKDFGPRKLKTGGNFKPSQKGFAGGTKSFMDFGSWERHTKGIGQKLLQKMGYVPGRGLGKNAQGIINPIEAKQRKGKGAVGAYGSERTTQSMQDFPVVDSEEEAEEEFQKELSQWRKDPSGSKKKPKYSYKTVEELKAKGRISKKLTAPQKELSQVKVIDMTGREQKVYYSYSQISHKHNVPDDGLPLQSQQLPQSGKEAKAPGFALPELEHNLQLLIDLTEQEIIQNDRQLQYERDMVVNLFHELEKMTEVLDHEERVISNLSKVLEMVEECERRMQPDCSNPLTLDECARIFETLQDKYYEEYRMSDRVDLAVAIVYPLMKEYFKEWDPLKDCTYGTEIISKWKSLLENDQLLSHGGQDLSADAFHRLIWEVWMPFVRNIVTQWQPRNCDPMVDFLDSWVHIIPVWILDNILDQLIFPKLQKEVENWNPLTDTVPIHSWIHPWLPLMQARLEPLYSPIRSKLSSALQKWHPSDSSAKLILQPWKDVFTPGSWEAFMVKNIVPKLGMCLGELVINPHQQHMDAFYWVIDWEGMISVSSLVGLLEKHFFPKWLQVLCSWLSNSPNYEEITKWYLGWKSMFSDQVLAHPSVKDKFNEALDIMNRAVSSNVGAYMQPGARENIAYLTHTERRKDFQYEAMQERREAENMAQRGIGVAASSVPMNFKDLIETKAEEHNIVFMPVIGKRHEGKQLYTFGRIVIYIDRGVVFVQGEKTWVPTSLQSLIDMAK
inactive: [1] -0.033 | [2] -0.022 | [3] 0.007 | [4] -0.002 | [5] 0.044

UGDH (UniProt O60701)
inactive: [1] 0.003 | [2] 0.001 | [3] -0.004 | [4] -0.056 | [5] 0.026

UBXN10 (UniProt Q96LJ8)
inactive: [1] -0.032 | [2] 0.048 | [3] 0.056 | [4] 0.095 | [5] 0.022

TXNRD2 (UniProt Q9NNW7)
inactive: [1] 0.023 | [2] -0.015 | [3] -0.048 | [4] -0.042 | [5] 0.006

TESC (UniProt Q96BS2)
inactive: [1] 0.034 | [2] -0.131 | [3] -0.001 | [4] 0.004 | [5] 0.016

TFCP2 (UniProt Q12800)
inactive: [1] 0.044 | [2] -0.013 | [3] 0.004 | [4] -0.013 | [5] -0.103

TRIM33 (UniProt H0Y612)
inactive: [1] -0.042 | [2] 0.008 | [3] 0.05 | [4] 0.021 | [5] 0.098

TRIM25 (UniProt Q14258)
inactive: [1] 0.047 | [2] 0.001 | [3] 0.001 | [4] 0.013 | [5] 0.044

TMEM70 (UniProt Q9BUB7)
Chain of UniProt Q9BUB7 (Q9BUB7 whole entry, looked up): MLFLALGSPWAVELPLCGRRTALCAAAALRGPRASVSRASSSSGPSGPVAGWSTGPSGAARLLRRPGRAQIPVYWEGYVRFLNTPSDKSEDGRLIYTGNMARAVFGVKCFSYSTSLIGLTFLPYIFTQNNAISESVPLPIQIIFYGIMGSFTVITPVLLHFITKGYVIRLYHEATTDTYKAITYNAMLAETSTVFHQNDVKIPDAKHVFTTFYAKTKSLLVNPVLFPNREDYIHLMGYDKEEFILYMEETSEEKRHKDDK
inactive: [1] -0.029 | [2] 0.045 | [3] 0.021 | [4] 0.013 | [5] -0.083

TRNAU1AP (UniProt Q9NX07)
inactive: [1] -0.068 | [2] -0.008 | [3] 0.195 | [4] -0.025 | [5] -0.048

TTL (UniProt Q8NG68)
inactive: [1] 0.004 | [2] -0.029 | [3] 0.145 | [4] 0.014 | [5] 0.104

TMPO (UniProt P42166)
inactive: [1] -0.013 | [2] 0.015 | [3] 0.015 | [4] 0.011 | [5] 0.059

TUBB1 (UniProt Q9H4B7)
inactive: [1] -0.005 | [2] 0.019 | [3] 0.008 | [4] 0.063 | [5] 0.087

UFM1 (UniProt P61960)
inactive: [1] 0.015 | [2] -0.085 | [3] -0.103 | [4] -0.019 | [5] 0.297

TUBB6 (UniProt Q9BUF5)
Chain of UniProt Q9BUF5 (Q9BUF5 whole entry, looked up): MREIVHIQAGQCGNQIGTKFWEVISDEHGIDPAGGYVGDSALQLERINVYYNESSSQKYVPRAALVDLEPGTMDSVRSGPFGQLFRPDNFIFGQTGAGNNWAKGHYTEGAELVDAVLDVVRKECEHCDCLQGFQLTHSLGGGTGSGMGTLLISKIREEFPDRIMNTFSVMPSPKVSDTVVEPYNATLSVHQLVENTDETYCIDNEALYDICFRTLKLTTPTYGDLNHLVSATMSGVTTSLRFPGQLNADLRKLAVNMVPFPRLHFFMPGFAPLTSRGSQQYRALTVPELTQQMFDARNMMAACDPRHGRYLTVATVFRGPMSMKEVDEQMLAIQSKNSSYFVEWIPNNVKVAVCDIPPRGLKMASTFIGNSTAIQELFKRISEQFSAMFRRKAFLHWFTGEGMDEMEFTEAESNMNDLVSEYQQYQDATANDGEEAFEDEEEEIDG
inactive: [1] -0.005 | [2] 0.033 | [3] 0.02 | [4] 0.017 | [5] 0.027

TTC4 (UniProt O95801)
inactive: [1] -0.018 | [2] -0.003 | [3] 0.001 | [4] 0.033 | [5] -0.013

TLE3 isoform 4 (UniProt Q04726)
inactive: [1] 0.01 | [2] -0.033 | [3] 0.024 | [4] 0.025 | [5] 0.007

TRIP13 (UniProt Q15645)
inactive: [1] 0.006 | [2] 0.015 | [3] 0.018 | [4] 0.01 | [5] 0.049

TPM1 (UniProt H7BYY1)
inactive: [1] -0.028 | [2] 0.017 | [3] 0.059 | [4] 0.031 | [5] 0.023

TRMT2A (UniProt Q8IZ69)
inactive: [1] 0.003 | [2] 0.02 | [3] 0.003 | [4] 0.02 | [5] 0.027

TUBB2A (UniProt Q13885)
inactive: [1] 0.017 | [2] 0.01 | [3] 0 | [4] 0.003 | [5] -0.015

TRAPPC12 (UniProt Q8WVT3)
inactive: [1] 0.005 | [2] -0.016 | [3] -0.023 | [4] 0.003 | [5] 0.015
